# Measured values reported in PubChem BioAssay (NCI).
# About 79,000 compounds went through this panel and 15% of them were active in at least one assay; those are over-represented in the sample as a whole. Values without a mark were called inactive. Rule as the data show it: active = growth inhibition above about 70%; inactive = the rest.
# Assay: NCI Yeast Anticancer Drug Screen. Data for the mec2-1 strain (AID 157)
# Settings: S. cerevisiae mec2-1 strain, at 50.0 µM, active compounds read high
# Description: Growth inhibition of yeast strains with defined genetic alterations is measured as a screen for potential anti-cancer activity. Selected strains with alterations in DNA damage repair or cell cycle control were exposed to compounds and growth inhibition was measured relative to vehicle treated controls. The strain used in this assay is mec2-1
row,SMILES,growth inhibition [%]
1,CCOC(=O)c1cc2cccc(OC)c2oc1=O,3.45
2,C/C(=N\NC(=O)c1ccccc1N)c1ccccc1O,-7.75
3,S=c1sc2ccccc2n1CN1CCCCC1,14.8
4,CC(=Nc1ccccc1)C1=C(O)C(Cc2cccc(F)c2)NC1=O (stereo not given),4.35
5,CC(=O)Nc1c(C)cc(C)cc1C,-0.35
6,COc1ccc(C)cc1OC,12.9
7,CCOC(=O)C/C(C)=N\O,-11.3
8,C#CCSc1nnnn1-c1ccc(Br)c(C)c1,1.3
9,COc1cc2c(cc1OC)[C@H](C(=O)O)[C@@H](c1ccc(OC(C)C)c(OC)c1)N(C)C2=O,-10
10,COS(=O)(=O)c1ccc(Br)cc1,-23.4
11,O=C(/C=C/C(=O)c1ccccc1)c1ccccc1,16.4
12,C#CC(C)(O)c1ccc(Cl)cc1 (stereo not given),-2.15
13,Cc1ccc(/C=C2\SC(=S)N(c3ccc(F)cc3)C2=O)o1,10.9
14,CC(C)C1CCCCC1O (stereo not given),-9.1
15,Cc1cc(C)c(CC(=O)O)c(C)c1,6.3
16,O=[N+]([O-])c1ccc(Cl)c(S(=O)(=O)O)c1,21.3
17,COC(=O)c1ccc(NC(=O)CCl)cc1,37
18,c1c(-c2cc(C3CC3)[nH]n2)n[nH]c1C1CC1,-0.25
19,COc1nc(N)nc2c1ncn2C1OC(CO)CC1O (stereo not given),-3.2
20,CC(=O)CC(=O)N(C)C,-0.6

row,SMILES,growth inhibition [%]
1,COc1cc(/C=N\Nc2ccccc2)ccc1OC(=O)c1ccccc1,8.95
2,CCS(=O)(=O)CCCl,-5.1
3,CC[N+](C)(CC)CCO,-3.8
4,CN(C)CCC(=O)c1ccc(O)cc1,8.65
5,NCC(=O)CCC(=O)O,-3.7
6,c1ccc2c(c1)Sc1ccccc1S2,6.8
7,CN(C)c1ccc(C(c2ccc(O)cc2)c2ccc(N(C)C)cc2)cc1,-37.1
8,COc1cc2nn(-c3ccccc3N)nc2cc1OC,36.6
9,CCOC(=O)C(O)C(O)C(=O)OCC (stereo not given),-15.8
10,Cc1cc2nc(CC(=O)c3ccccc3)c(=O)[nH]c2cc1C,0.95
11,C/C(=N/NC(N)=O)c1ccco1,-1.05
12,CC1=CC(C)(C)NC(=S)N1c1ccc(S(=O)(=O)O)c2cccc(S(=O)(=O)O)c12,-5.25
13,O=C1C[C@H](c2ccccc2)[C@H](c2ccccc2)C1,4.85
14,CCn1c(=O)n(C)c2c(=O)n(C)c(=O)n(C)c21,-3.8
15,c1cc[n+](C2c3ccccc3C([n+]3ccccc3)c3ccccc32)cc1 (stereo not given),18.8
16,COCCCC/C(=N\OCCN)c1ccc(C(F)(F)F)cc1,4.6
17,CC(=O)Nc1cccc(Cl)c1C,11.7
18,Cc1nc2c(ccc3ccccc32)s1,-5.35
19,O=C(OCC(O)C1OC(c2ccccc2)OC(COC(=O)c2ccccc2)C1O)c1ccccc1 (stereo not given),4.85
20,O=C1OC[C@H]2[C@H](c3ccc(O)c(O)c3)c3cc(O)c(O)cc3C[C@H]12,-2.45
